Source: PubChem BioAssay AID493231 (Broad Institute, 2011)
Results with a measured potency or affinity are listed apart. Active and inactive are the calls of the source. The rule behind the calls is not given here.

The molecules below were run against Acyl-homoserine lactone acylase PvdQ (Pseudomonas aeruginosa (strain ATCC 15692 / DSM 22644 / CIP 104116 / JCM 14847 / LMG 12228 / 1C / PRS 101 / PAO1)) (UniProt Q9I194) (assay: P. aeruginosa PvdQ acylase inhibitors, dose response, biochemical, fluorescence, plate reader and imaging, cherry-picks (AID 493231;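 note: more negative values mean stronger inhibition of the acylase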)). Settings: purified PvdQ acylase, fluorogenic substrate; series mostly up to 10 µM.
Acyl-homoserine lactone acylase PvdQ (Pseudomonas aeruginosa (strain ATCC 15692 / DSM 22644 / CIP 104116 / JCM 14847 / LMG 12228 / 1C / PRS 101 / PAO1)), sequence (Q9I194 whole entry, looked up): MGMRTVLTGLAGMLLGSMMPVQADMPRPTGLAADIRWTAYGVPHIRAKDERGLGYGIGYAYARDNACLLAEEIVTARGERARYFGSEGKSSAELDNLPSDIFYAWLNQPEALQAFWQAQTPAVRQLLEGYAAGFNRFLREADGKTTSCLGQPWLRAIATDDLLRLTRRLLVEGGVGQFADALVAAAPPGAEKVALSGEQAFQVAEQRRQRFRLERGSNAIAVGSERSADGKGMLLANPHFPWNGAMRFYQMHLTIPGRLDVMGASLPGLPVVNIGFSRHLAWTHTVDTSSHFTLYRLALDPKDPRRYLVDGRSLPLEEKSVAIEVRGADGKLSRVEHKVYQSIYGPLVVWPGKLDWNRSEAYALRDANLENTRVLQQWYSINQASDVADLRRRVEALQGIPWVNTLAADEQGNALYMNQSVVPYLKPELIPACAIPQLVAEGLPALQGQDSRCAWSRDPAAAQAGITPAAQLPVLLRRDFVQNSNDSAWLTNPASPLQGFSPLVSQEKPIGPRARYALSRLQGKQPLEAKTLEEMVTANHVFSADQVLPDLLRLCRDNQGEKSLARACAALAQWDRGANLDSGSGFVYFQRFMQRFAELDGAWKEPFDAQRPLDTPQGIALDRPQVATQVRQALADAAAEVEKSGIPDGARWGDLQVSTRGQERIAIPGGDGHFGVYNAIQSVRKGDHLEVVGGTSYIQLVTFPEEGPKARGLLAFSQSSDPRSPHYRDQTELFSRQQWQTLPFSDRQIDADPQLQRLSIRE

outcome, inactive:
COc1ccc(-c2cc3ccccc3cn2)cc1
CC(C)CCN(CCC(C)C)C(CO)(CO)CO
NC(=O)c1ccc(NC(=O)COC(=O)c2n[nH]c3ccccc23)cc1
COc1ccc(NC(=O)C2CCCN(C(=O)NC3CCCCC3)C2)cc1OC (stereo unspecified)
COc1ccccc1C1CCN(C(=O)C2CCCCC2)CC1
CCOc1ccccc1-c1cc(-c2n[nH]c(=S)n2CC)c2ccccc2n1
Cc1ccc(OCCn2cc(/C(N)=N/O)c3ccccc32)cc1C
COc1ccc(C2NCCc3c2[nH]c2ccccc32)cc1COc1ccc(F)cc1 (stereo unspecified)
CCOc1ccc(NC(=O)NCc2cccn2C)cc1
CCOC(=O)Nc1ccc2nc(N3CCCCCC3)sc2c1
COC(=O)c1sccc1N/N=C/c1ccc(OC)c(OC)c1OC
O=C1CCCN=C(Nc2ccc(F)c(Cl)c2)S1
Cc1ccccc1OCCSc1nnc(-c2ccncc2)n1C
COC(=O)CNC(c1ccccc1)c1cc(C)ccc1NS(=O)(=O)c1ccc(C)cc1 (stereo unspecified)
c1ccc(CCc2ccccn2)cc1
O=C(/C=C/c1cccs1)Nc1ccncc1
Cc1cccc(NCc2ccccc2O)n1
O=C(c1ccc(-c2ccccc2)cc1)C1CCCN(C(=O)c2cncs2)C1 (stereo unspecified)
CC(Sc1nnc(-c2ccccc2F)n1C)C(=O)NC1CCCCC1 (stereo unspecified)
S=C(NCc1ccc2c(c1)OCO2)Nc1ccc2nsnc2c1
Cc1cc(NC(=O)c2ccc(Br)c([N+](=O)[O-])c2)no1
COc1ccc(NC(=O)C(c2cc3c(cc2[N+](=O)[O-])OCO3)N2CCN(C=O)CC2)cc1 (stereo unspecified)
CCOC(=O)C1CCCN(C(=O)c2cc(S(=O)(=O)N(C)C)ccc2N2CCCC2)C1 (stereo unspecified)
NC(=O)COC(=O)c1ccc(-c2ccccc2)cc1
CCOC(=O)CSc1nnc(-c2ccc(S(=O)(=O)N3CCC(C)CC3)cc2)o1
Cc1ccc(CCNC(=O)CCS(=O)(=O)c2ccc(Br)cc2)cc1
Cc1ccc(S(=O)(=O)NCc2ccccn2)cc1C
CC(=O)c1ccc(NC(=S)N2CCCC(CO)C2)cc1 (stereo unspecified)
Cc1ccc(Nc2nc(-c3sc(C)nc3C)cs2)cc1
CCN1CCCC1CN(Cc1cc2ccc(C)cc2[nH]c1=O)C(=S)Nc1cccc(OC)c1 (stereo unspecified)
O=C(O)c1ccc(N=Nc2c(O)ccc3ncccc23)cc1
O=C(O)c1cc2nccc(-c3ccco3)n2n1
Cn1cccc1Cc1nnc(SCC(=O)N2CCN(c3ccccc3)CC2)n1-c1ccc(F)cc1
O=C(COc1ccccc1)OCC(=O)c1ccc(S(=O)(=O)N2CCCCC2)cc1
Cc1[nH]nc2c1C(c1ccco1)C(C#N)=C(N)O2 (stereo unspecified)
Cc1cc(NC(=O)Nc2ccc(F)c(Cl)c2)no1
